Test systems include DU-145 prostate; K-562 leukemia; MALME-3M melanoma; MDA-MB-231 breast; RXF 393 renal; SF-268 CNS; SF-295 CNS; SF-539 CNS; UACC-257 melanoma; M14 melanoma.
Holding throughout (assay): NCI-60 one-dose screen, 48 h (100 = growth as untreated, 0 = no growth, -100 = all killed)
Holding throughout (settings): 10 µM unless noted

Compounds without any hit were thinned out: in the full panel of roughly 83,000, 20% have a hit.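 Each cell line was grown in a 96-well plate and treated with one concentration of compound for 48 hours. Values below 10 were considered active.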 Values without a mark were called inactive. Activity calls are given as the source filed them.

As to `COc1ccc2[nH]c(O)c(C(=Nc3ccc(N(C)C(=O)CN4CCN(C)CC4)cc3)c3ccccc3)c2c1`, the growth in the experiment on DU-145 prostate is 27.7%; with K-562 leukemia it was 5.35% (active); in the experiment on MALME-3M melanoma it was 43.5%; in the experiment on MDA-MB-231 breast, 28.4%; in the experiment with RXF 393 renal, -25.1% (active); in the experiment with SF-268 CNS, 30.7%. Moreover, the growth in the experiment with SF-295 CNS is 48.3%; with SF-539 CNS, -38.9% (active); in the experiment on UACC-257 melanoma, 65.9%; in the experiment on M14 melanoma, 29.3%.
On to `COc1cccc(C(=O)NCCNc2cc(-c3cn(-c4ccccc4)nc3-c3cccc(OC)c3)ccn2)c1`, for which the growth was 64% with DU-145 prostate; 32.4% with K-562 leukemia; 81% in the experiment with MALME-3M melanoma; 62.1% with MDA-MB-231 breast; 74.2% in the experiment with RXF 393 renal; 68.9% with SF-268 CNS. Also, the growth in the experiment with SF-295 CNS is 58.3%; in the experiment with SF-539 CNS, 87.3%; in the experiment on UACC-257 melanoma, 46.9%; in the experiment on M14 melanoma it was 51.3%.
In the case of `Cc1c2c(c(C)c3c1oc1cc(O)ccc13)C(=O)N(CCN1CCCCC1)C2=O`, the growth with DU-145 prostate was 68.4%; in the experiment on K-562 leukemia, 3.97% (active); in the experiment with MALME-3M melanoma, 100%; in the experiment with MDA-MB-231 breast it was 83%; in the experiment with RXF 393 renal, 87.1%; in the experiment with SF-268 CNS, 73.4%. Moreover, the growth was 102% with SF-295 CNS, 91.6% in the experiment with SF-539 CNS, 110% in the experiment with UACC-257 melanoma and 91.7% with M14 melanoma.
Turning to `Cc1ccc(Cc2cnc(NC(=O)c3ccc4noc(-c5ccccc5)c4c3)s2)cc1`, the growth is 102% in the experiment with DU-145 prostate; 91.2% in the experiment with K-562 leukemia; 106% in the experiment on MALME-3M melanoma; 94.8% in the experiment on MDA-MB-231 breast; -4.67% (active) in the experiment with RXF 393 renal; 98.9% in the experiment with SF-268 CNS. For the same molecule, the growth in the experiment on SF-295 CNS was 95.9%; in the experiment on SF-539 CNS, 94.7%; with UACC-257 melanoma it was 99.3%; with M14 melanoma, 93.4%.
Take `O=Cc1ccc(O)c2ncccc12`: the growth with DU-145 prostate was 41.9%; in the experiment on K-562 leukemia it was -23.6% (active); with MALME-3M melanoma it was 19%; in the experiment on MDA-MB-231 breast, 54.2%; with RXF 393 renal, 76.6%; with SF-268 CNS it was 19.1%. In addition, the growth with SF-295 CNS is 29.2%; in the experiment on SF-539 CNS, 25.1%; with UACC-257 melanoma, 27.9%; with M14 melanoma it was 21.4%.
As for `Cc1cc(NCc2cc(Nc3ccnc4cc(Cl)ccc34)ccc2F)nc(N2CCOCC2)n1`, the growth was 23.8% with DU-145 prostate; 4.21% (active) in the experiment with K-562 leukemia; -0.307% (active) in the experiment with MALME-3M melanoma; 19.1% in the experiment on MDA-MB-231 breast; -3.51% (active) in the experiment on RXF 393 renal; 42.4% in the experiment on SF-268 CNS. Further, the growth in the experiment with SF-295 CNS was -71.6% (active); in the experiment on SF-539 CNS, -29.4% (active); in the experiment on UACC-257 melanoma, 50.8%; with M14 melanoma, -22.9% (active).
`COC1=CC(=O)C[C@@H](C)[C@]12Oc1c(Cl)c(OC)cc(OC)c1C2=O`: the growth in the experiment on DU-145 prostate is 105%; in the experiment with K-562 leukemia, 32.9%; with MALME-3M melanoma it was 85.2%; in the experiment with MDA-MB-231 breast, 84.1%; with RXF 393 renal, 86.8%; with SF-268 CNS, 93.5%. The growth is 96.8% with SF-295 CNS, 104% in the experiment on SF-539 CNS, 84.5% with UACC-257 melanoma and 66.3% with M14 melanoma.
For `COc1ccc2oc3c(C)c4c(c(C)c3c2c1)C(=O)N(Cc1ccccc1)C4=O`, the growth is 97.1% in the experiment on DU-145 prostate; 92.3% in the experiment with K-562 leukemia; 92.5% in the experiment on MALME-3M melanoma; 90.3% in the experiment with MDA-MB-231 breast; 99% in the experiment on RXF 393 renal; 87.8% in the experiment on SF-268 CNS. In addition, the growth in the experiment with SF-295 CNS was 101%; in the experiment with SF-539 CNS, 89.7%; in the experiment with UACC-257 melanoma it was 105%; in the experiment with M14 melanoma it was 92.9%.
As to `O=Cc1c[nH]c2ccc(-c3csc4ccccc34)cc12`, the growth was 80% with DU-145 prostate; 8.16% (active) in the experiment on K-562 leukemia; 44.4% with MALME-3M melanoma; 45.7% with MDA-MB-231 breast; 45.3% in the experiment on RXF 393 renal; 44.5% in the experiment on SF-268 CNS. Moreover, the growth in the experiment with SF-295 CNS was -22.6% (active); with SF-539 CNS it was 30.9%; in the experiment with UACC-257 melanoma, 39.3%; with M14 melanoma, 23.5%.
`O=C(COc1ccc(/C=C2\Oc3ccccc3C2=O)cc1)Nc1nc2ccccc2s1`: the growth in the experiment on DU-145 prostate was -74.8% (active); in the experiment with K-562 leukemia, 27.9%; in the experiment with MALME-3M melanoma, 24.5%; in the experiment on MDA-MB-231 breast, 44.8%; in the experiment with RXF 393 renal, 14.2%; with SF-268 CNS, 13.4%. Moreover, the growth is 628% with SF-295 CNS, -88.3% (active) with SF-539 CNS, 110% with UACC-257 melanoma and 95.4% in the experiment on M14 melanoma.
In the case of `COc1cccc(-c2nc3sccn3c2/C=C/C(=O)c2ccc(C(F)(F)F)cc2)c1`, the growth was 88.4% with DU-145 prostate; 51.8% in the experiment on K-562 leukemia; 104% in the experiment with MALME-3M melanoma; 89.6% in the experiment on MDA-MB-231 breast; 67.7% with RXF 393 renal; 89.2% with SF-268 CNS. The growth in the experiment on SF-295 CNS is 106%; in the experiment on SF-539 CNS, 96.6%; with UACC-257 melanoma it was 73.9%; in the experiment with M14 melanoma, 85.4%.
Take `COc1cccc2c1C(=O)c1c(O)c3c(c(O)c1C2=O)CC(O)(/C(C)=N/NC(=O)CCCCC(=O)N/N=C(\C)C1(O)Cc2c(O)c4c(c(O)c2C(OC2CC(N)C(O)C(C)O2)C1)C(=O)c1c(OC)cccc1C4=O)CC3OC1CC(N)C(O)C(C)O1` (stereo not given): the growth with DU-145 prostate is -47.4% [5 µM] (active); in the experiment on K-562 leukemia it was -51.8% [5 µM] (active); in the experiment on MALME-3M melanoma, -66.9% [5 µM] (active); in the experiment on MDA-MB-231 breast, -2.21% [5 µM] (active); in the experiment on RXF 393 renal it was -55.4% [5 µM] (active); in the experiment on SF-268 CNS, -31.3% [5 µM] (active). The growth is -35.3% [5 µM] (active) with SF-295 CNS, -41.8% [5 µM] (active) in the experiment on SF-539 CNS, -34.3% [5 µM] (active) in the experiment with UACC-257 melanoma and -57.1% [5 µM] (active) in the experiment on M14 melanoma.
For `OC(c1cccc(-n2ccc(C(F)(F)F)n2)c1)c1cnccc1NC1CCCCCC1` (stereo not given), the growth with DU-145 prostate was 2.76% (active); in the experiment on K-562 leukemia, 3.64% (active); with MALME-3M melanoma, -79% (active); with MDA-MB-231 breast, -76.4% (active); with RXF 393 renal, 14.2%; with SF-268 CNS it was 64.4%. Moreover, the growth in the experiment with SF-295 CNS is 81.3%; in the experiment with SF-539 CNS it was 61.3%; with UACC-257 melanoma, -17.8% (active); in the experiment on M14 melanoma it was -75.1% (active).
`COc1cc(/C=N/NC(=O)Cn2c(C(C)C)nc3ccccc32)ccc1O`: the growth in the experiment on DU-145 prostate was 110%; with K-562 leukemia, 100%; with MALME-3M melanoma, 105%; in the experiment with MDA-MB-231 breast, 95.5%; with RXF 393 renal, 95.7%; with SF-268 CNS, 91.2%. For the same molecule, the growth was 104% with SF-295 CNS, 94.4% in the experiment on SF-539 CNS, 98.2% in the experiment on UACC-257 melanoma and 92.6% in the experiment with M14 melanoma.
As for `O=C(N=c1oc2ccccc2cc1-c1cc2ccccc2[nH]1)c1ccc(Cl)cc1`, the growth with DU-145 prostate is 51.3%; in the experiment on K-562 leukemia, 26.5%; with MALME-3M melanoma, 94.1%; in the experiment on MDA-MB-231 breast, 51.2%; in the experiment with RXF 393 renal, 59.9%; in the experiment on SF-268 CNS, 35.5%. Also, the growth is 60.3% in the experiment on SF-295 CNS, 52.8% in the experiment with SF-539 CNS, 98.7% in the experiment on UACC-257 melanoma and 79.7% with M14 melanoma.
As to `Cc1cc(NCc2cc(Nc3ccnc4cc(Cl)ccc34)ccc2F)nc(N2CCCC2)n1`, the growth in the experiment on DU-145 prostate is 10.8%; in the experiment with K-562 leukemia, -46.2% (active); with MALME-3M melanoma, -65.6% (active); with MDA-MB-231 breast, -49.1% (active); in the experiment with RXF 393 renal, -65.5% (active); in the experiment with SF-268 CNS, -2.08% (active). For the same molecule, the growth with SF-295 CNS is -84.4% (active); in the experiment with SF-539 CNS, -68.5% (active); in the experiment on UACC-257 melanoma, -17.8% (active); in the experiment on M14 melanoma, -71.3% (active).
`COc1ccc(S(=O)(=O)NCCNc2nccc(-c3c(-c4cccc(F)c4)nc4sccn34)n2)cc1`: the growth is 48.3% in the experiment on DU-145 prostate; 23% in the experiment with K-562 leukemia; 49.1% with MALME-3M melanoma; 61.4% in the experiment on MDA-MB-231 breast; 28.8% in the experiment with RXF 393 renal; 35.4% with SF-268 CNS. The growth in the experiment with SF-295 CNS is 58.5%; in the experiment with SF-539 CNS, 77.4%; in the experiment with UACC-257 melanoma, 66.7%; with M14 melanoma it was 38.4%.
As to `O=C(NCCCNc1cc(-c2cn(-c3ccccc3)nc2-c2cccc(O)c2)ccn1)c1cccc(O)c1`, the growth with DU-145 prostate was 78.3%; in the experiment with K-562 leukemia it was 7.59% (active); with MALME-3M melanoma, 64.2%; with MDA-MB-231 breast it was 43.5%; with RXF 393 renal, 77.3%; with SF-268 CNS, 63.8%. Besides, the growth in the experiment on SF-295 CNS is 83.3%; in the experiment on SF-539 CNS, 69.5%; with UACC-257 melanoma, 58.4%; in the experiment on M14 melanoma it was 52.8%.
As for `N#Cc1c(-c2ccccn2)[nH]c(=S)[nH]c1=O`, the growth in the experiment on DU-145 prostate is 105%; in the experiment with K-562 leukemia it was 97%; in the experiment with MALME-3M melanoma, 108%; with MDA-MB-231 breast, 117%; in the experiment with RXF 393 renal it was 110%; in the experiment on SF-268 CNS, 101%. Also, the growth in the experiment with SF-295 CNS was 99.1%; in the experiment on SF-539 CNS, 97.3%; in the experiment with UACC-257 melanoma, 109%; in the experiment with M14 melanoma, 97.6%.
As for `O=[N+]([O-])c1ccc(Sc2cccc[n+]2[O-])c2nonc12`, the growth was 50% in the experiment on DU-145 prostate; -21.7% (active) in the experiment on K-562 leukemia; 100% in the experiment on MALME-3M melanoma; 90.4% with MDA-MB-231 breast; 54.5% with RXF 393 renal; 58.9% with SF-268 CNS. Further, the growth in the experiment on SF-295 CNS is 89.9%; in the experiment with SF-539 CNS, 93.6%; in the experiment with UACC-257 melanoma, 91.5%; in the experiment with M14 melanoma, 71.3%.

The values above are taken from PubChem BioAssay (NCI).
